Results filed as inconclusive are left out. Entries that show only a call come without a potency. Activity calls are given as the source filed them. Calls come from the whole dose curve; as a rule, active = well fitted curve in the direction sought with a large enough effect in the repeat runs; inconclusive = weak or mixed curves; inactive = no such curve, though single readings can be large; an effect the other way counts as inactive or inconclusive.
Experiments:
[1] = biological target: Cytochrome P450 2C19 (Homo sapiens) (UniProt P33261); assay: Cytochrome P450 Family 2 Subfamily C Member 19 (CYP2C19) small molecule antagonists: luciferase reporter qHTS assay (AID 1671197); details: P450-Glo CYP2C19 enzyme, luciferin luminescence, 1 h; series mostly up to 115 µM; note: nearly all actives have a fitted effect of over 65% in size; note: potency is the fitted concentration of half-maximal effect
Procedure, shortened: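 Enzyme-substrate mix with proluciferin substrate (P450-Glo CYP2C19 system) preincubated with compounds 10 min at room temperature; NADPH regeneration solution added, 37C for 1 h; detection reagent stops reaction, luminescence read after 20 min. Ketoconazole positive control.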

[2] = biological target: Cytochrome P450 2C9 (Homo sapiens) (UniProt P11712); assay: Cytochrome P450 Family 2 Subfamily C Member 9 (CYP2C9) small molecule antagonists: luciferase reporter qHTS assay (AID 1671198); details: P450-Glo CYP2C9 enzyme assay, luciferin luminescence; series mostly up to 115 µM; note: nearly all actives have a fitted effect of over 50% in size; note: potency is the fitted concentration of half-maximal effect
Procedure, shortened: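 P450-Glo proluciferin substrate with CYP2C9 enzyme; 10 min RT preincubation, then NADPH regeneration 1 h at 37C; luciferin detection reagent 20 min RT, luminescence in relative luminescence units.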

[3] = biological target: Cytochrome P450 1A2 (Homo sapiens) (UniProt P05177); assay: Cytochrome P450 Family 1 Subfamily A Member 2 (CYP1A2) small molecule antagonists: luciferase reporter qHTS assay (AID 1671199); details: P450-Glo CYP1A2 enzyme, luciferin luminescence, 1 h; series mostly up to 115 µM; note: nearly all actives have a fitted effect of over 50% in size; note: potency is the fitted concentration of half-maximal effect
Procedure, shortened: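 Inhibition of CYP1A2 conversion of proluciferin to luciferin, detected by luminescence. Reaction run 1 h at room temperature with NADPH regeneration after brief compound preincubation.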

[4] = biological target: Voltage-gated inwardly rectifying potassium channel KCNH2 (Homo sapiens) (UniProt Q12809); assay: Human Ether-a-go-go-Related Gene (hERG) channel small molecule antagonists: fluorescence cell-based qHTS assay (AID 1671200); details: hERG-U2OS cells, FluxOR thallium flux fluorescence; series mostly up to 76.8 µM;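 note: hERG-expressing U2OS cells given a thallium stimulus after FluxOR II dye loading; nearly all actives have a fitted effect of over 50% in size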
Procedure, shortened: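 hERG-U2OS cells plated overnight at 37 C, loaded with FluxOR II dye 1 h at RT in dark; after 10 min, thallium stimulus added. Fluorescence (480/540 nm) read kinetically for 2 min at 1 s intervals.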

[5] = biological target: Cytochrome P450 3A4 (Homo sapiens) (UniProt P08684); assay: Cytochrome P450 Family 3 Subfamily A Member 4 (CYP3A4) small molecule antagonists: luciferase reporter qHTS assay (AID 1671201); details: P450-Glo CYP3A4 enzyme, luciferin luminescence, 1 h; series mostly up to 115 µM; note: nearly all actives have a fitted effect of over 50% in size
Procedure, shortened: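 P450-Glo CYP3A4 luminescent assay: compounds preincubated 10 min at room temperature with enzyme and proluciferin substrate, NADPH regeneration added, 1 h room-temperature reaction, stopped with luciferin detection reagent; luminescence read after 20 min. Ketoconazole positive control.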

Chain of Cytochrome P450 2C19 (Homo sapiens) (P33261 whole entry, looked up): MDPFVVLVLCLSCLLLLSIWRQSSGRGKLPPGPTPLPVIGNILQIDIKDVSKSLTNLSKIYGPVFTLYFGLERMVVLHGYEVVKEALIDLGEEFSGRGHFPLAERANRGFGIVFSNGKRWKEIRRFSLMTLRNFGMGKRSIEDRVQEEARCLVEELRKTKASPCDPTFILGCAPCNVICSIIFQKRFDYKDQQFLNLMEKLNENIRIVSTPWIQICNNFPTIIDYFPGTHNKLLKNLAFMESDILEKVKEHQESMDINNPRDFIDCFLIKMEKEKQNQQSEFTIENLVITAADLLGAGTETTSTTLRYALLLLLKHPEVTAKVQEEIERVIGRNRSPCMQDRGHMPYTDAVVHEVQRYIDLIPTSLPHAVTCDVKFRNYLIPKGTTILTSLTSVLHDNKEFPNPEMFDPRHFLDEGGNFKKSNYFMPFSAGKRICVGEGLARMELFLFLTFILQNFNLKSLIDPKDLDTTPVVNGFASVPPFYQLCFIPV
Chain of Cytochrome P450 2C9 (Homo sapiens) (P11712 whole entry, looked up): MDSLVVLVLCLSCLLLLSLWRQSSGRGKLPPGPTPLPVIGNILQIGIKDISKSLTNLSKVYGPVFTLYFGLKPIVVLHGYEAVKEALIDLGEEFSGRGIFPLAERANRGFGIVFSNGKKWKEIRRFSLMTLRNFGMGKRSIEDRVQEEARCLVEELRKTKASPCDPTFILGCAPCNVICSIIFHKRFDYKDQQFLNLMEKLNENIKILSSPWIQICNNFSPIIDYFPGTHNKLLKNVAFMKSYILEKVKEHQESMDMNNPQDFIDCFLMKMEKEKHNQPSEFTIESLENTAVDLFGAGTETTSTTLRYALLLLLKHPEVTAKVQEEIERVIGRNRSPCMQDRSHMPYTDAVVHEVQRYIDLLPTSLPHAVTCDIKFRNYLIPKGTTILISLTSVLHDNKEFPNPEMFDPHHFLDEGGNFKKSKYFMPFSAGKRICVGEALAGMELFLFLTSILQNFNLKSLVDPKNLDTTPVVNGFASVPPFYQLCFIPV
Chain of Cytochrome P450 1A2 (Homo sapiens) (P05177 whole entry, looked up): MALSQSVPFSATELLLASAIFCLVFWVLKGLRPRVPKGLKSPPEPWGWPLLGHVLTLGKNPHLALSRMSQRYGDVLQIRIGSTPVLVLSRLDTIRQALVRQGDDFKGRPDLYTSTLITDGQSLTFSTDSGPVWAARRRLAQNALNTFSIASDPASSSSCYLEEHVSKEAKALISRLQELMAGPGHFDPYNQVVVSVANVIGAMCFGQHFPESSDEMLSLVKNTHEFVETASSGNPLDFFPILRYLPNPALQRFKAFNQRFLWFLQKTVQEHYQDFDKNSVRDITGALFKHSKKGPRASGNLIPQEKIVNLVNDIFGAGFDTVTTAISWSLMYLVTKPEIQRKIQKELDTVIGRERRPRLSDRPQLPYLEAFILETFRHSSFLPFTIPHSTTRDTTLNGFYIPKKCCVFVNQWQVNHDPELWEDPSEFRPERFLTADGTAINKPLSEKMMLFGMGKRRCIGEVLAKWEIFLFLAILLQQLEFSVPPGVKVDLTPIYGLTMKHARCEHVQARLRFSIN
Chain of Voltage-gated inwardly rectifying potassium channel KCNH2 (Homo sapiens) (Q12809 whole entry, looked up): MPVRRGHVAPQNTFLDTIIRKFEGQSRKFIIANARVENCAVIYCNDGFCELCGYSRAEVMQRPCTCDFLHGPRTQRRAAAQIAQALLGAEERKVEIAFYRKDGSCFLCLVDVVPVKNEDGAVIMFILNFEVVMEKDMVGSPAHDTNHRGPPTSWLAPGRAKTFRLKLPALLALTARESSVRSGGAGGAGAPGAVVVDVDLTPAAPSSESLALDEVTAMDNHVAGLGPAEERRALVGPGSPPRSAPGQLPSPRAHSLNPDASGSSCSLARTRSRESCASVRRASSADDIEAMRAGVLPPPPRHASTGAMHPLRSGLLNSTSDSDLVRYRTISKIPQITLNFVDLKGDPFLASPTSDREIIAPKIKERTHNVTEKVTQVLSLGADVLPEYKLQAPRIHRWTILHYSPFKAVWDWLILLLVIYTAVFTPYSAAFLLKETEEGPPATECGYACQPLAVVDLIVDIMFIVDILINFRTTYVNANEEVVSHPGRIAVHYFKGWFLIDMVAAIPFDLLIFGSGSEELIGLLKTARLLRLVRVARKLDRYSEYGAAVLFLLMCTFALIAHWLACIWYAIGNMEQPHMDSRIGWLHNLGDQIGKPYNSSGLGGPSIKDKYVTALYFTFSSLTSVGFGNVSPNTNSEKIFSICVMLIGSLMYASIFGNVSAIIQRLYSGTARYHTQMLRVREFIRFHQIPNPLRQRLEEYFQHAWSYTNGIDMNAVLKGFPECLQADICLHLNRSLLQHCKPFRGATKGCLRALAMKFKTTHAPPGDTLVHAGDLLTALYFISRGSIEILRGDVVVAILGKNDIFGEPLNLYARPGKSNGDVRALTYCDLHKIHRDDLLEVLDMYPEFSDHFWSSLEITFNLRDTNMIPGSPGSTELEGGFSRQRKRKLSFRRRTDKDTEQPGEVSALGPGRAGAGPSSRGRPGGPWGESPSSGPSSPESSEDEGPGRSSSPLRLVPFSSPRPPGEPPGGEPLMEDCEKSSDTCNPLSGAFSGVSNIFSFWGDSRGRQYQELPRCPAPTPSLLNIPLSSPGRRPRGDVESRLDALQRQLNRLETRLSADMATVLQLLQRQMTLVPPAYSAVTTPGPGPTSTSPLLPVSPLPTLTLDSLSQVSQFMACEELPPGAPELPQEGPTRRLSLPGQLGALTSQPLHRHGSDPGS
Chain of Cytochrome P450 3A4 (Homo sapiens) (P08684 whole entry, looked up): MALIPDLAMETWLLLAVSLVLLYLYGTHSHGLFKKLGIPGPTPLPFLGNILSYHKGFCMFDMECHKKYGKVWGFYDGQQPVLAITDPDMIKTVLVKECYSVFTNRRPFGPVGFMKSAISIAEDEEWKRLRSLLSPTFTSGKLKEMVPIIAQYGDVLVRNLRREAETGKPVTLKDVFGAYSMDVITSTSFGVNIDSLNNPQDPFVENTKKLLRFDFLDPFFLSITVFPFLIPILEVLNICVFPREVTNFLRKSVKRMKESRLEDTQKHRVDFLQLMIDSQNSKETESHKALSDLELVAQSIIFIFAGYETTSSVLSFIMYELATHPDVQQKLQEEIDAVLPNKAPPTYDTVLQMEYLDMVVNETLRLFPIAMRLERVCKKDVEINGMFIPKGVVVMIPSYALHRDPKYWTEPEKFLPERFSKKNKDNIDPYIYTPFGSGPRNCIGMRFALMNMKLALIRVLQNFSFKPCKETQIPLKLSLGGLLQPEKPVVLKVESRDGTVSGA

Compound	Potency [1]	Potency [2]	Potency [3]	Potency [4]	Potency [5]
N#Cc1cc2ccccc2c2ccccc12	35.8 µM (active)	35.8 µM (active)	0.0636 µM (active)	inactive	
Cc1ccc(C)o1	inactive	inactive	inactive	inactive	
CCOC(=O)C1=C(C)NC(C)=C(C(=O)OC)C1c1cccc([N+](=O)[O-])c1 (stereo unspecified)	1.55 µM (active)	0.977 µM (active)	inactive	inactive	
Cc1c(Cn2ccnc2)c2ccccc2n1CCC(=O)O	34.7 µM (active)	3.09 µM (active)	12.3 µM (active)	inactive	
COc1ccc([C@@H]2Sc3ccccc3N(CCN(C)C)C(=O)[C@@H]2OC(C)=O)cc1	inactive	inactive	inactive		
CC(=O)O[C@H]1C[C@@H]2CC[C@@H]3[C@H](CC[C@@]4(C)[C@H]3C[C@H]([N+]3(C)CCCCC3)[C@@H]4OC(C)=O)[C@@]2(C)C[C@@H]1N1CCCCC1	inactive	inactive	inactive	inactive	
CCCCCC(CO)CCC (stereo unspecified)	inactive	inactive	inactive	inactive	inactive
CN1CCC(=C2c3ccccc3C=Cc3ccccc32)CC1	24.5 µM (active)	inactive	inactive		
CCCCCc1ccc(N)cc1	6.33 µM (active)	28.3 µM (active)	28.3 µM (active)	inactive	
COC(=O)CSc1cc(N=c2sc(=O)n3n2CCCC3)c(F)cc1Cl	31.7 µM (active)	8.94 µM (active)	3.17 µM (active)		
Oc1ccc2c(c1)OCO2	19.9 µM (active)	9.95 µM (active)	31.5 µM (active)	inactive	
CCOc1ccc2[nH]cc(C(=O)NCc3ccccc3)c(=O)c2n1	79.6 µM (active)	25.2 µM (active)	31.7 µM (active)	inactive	

— PubChem BioAssay (Tox21)
